Records with an inconclusive call do not appear. More than one record can exist for a structure, and the calls need not agree. Active and inactive are the calls of the source. How the source made its calls, unless noted: active means hit-call score of the fitted dose curve at least 0.9, where 1 is the maximum; inconclusive means response in the unintended direction; inactive means score below 0.9.
Tests used:
[1] = ATG_VDRE_CIS: Attagene CIS-FACTORIAL HepG2 Assay for human Vitamin D Receptor Element (VDRE) (AID 2282968; active means hit-call score of the fitted dose curve at least 0.9, where 1 is the maximum; inactive means score below 0.9); settings: HepG2 VDRE cis-reporter transcription, actives raise or lower the signal
Outline: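 In transiently transfected HepG2 liver cells, gain or loss of reporter mRNA after 24 h exposure is scored relative to DMSO, using fluorescence detection by capillary electrophoresis of RT-PCR products.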

[2] = target: Estrogen receptor (Homo sapiens) (UniProt P03372); assay: ATG_ERa_TRANS: Attagene TRANS-FACTORIAL HepG2 Assay for human Estrogen Receptor alpha (ERa) (AID 2282970); settings: HepG2 Attagene TRANS ERa GAL4 reporter, mRNA
Chain of Estrogen receptor (Homo sapiens) (P03372 whole entry, looked up, the tested form may be a part): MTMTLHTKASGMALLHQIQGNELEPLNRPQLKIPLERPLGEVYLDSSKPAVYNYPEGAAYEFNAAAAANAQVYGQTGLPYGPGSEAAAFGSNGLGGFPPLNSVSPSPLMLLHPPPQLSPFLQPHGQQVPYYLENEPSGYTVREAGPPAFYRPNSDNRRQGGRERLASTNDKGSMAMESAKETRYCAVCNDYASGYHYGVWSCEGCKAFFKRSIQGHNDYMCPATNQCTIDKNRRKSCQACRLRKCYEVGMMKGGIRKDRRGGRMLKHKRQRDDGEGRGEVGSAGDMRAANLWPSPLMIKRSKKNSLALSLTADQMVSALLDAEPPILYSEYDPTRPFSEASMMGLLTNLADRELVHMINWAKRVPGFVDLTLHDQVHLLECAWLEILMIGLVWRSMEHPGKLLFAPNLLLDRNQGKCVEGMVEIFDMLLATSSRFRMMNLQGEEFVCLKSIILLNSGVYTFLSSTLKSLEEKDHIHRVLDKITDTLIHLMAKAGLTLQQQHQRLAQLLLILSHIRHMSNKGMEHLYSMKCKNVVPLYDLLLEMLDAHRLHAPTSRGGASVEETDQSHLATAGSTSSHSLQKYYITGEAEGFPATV
Outline: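 HepG2 cells transiently transfected with multiplexed GAL4-UAS reporter units read out chimeric NR-Gal4 activity. After 24 h compound exposure, reporter mRNA was quantified by RT-PCR, 6-FAM labeling, HpaI digestion and capillary electrophoresis, relative to DMSO.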

[3] = target: X-box-binding protein 1 (Homo sapiens) (UniProt P17861); assay: ATG_Xbp1_CIS: Attagene CIS-FACTORIAL HepG2 Assay for human X-box Binding Protein 1 (XBP1) (AID 2282972; active means hit-call score of the fitted dose curve at least 0.9, where 1 is the maximum; inactive means score below 0.9); settings: HepG2 XBP1 cis-element reporter, Attagene multiplex; actives raise or lower the signal
Chain of X-box-binding protein 1 (Homo sapiens) (P17861 whole entry, looked up): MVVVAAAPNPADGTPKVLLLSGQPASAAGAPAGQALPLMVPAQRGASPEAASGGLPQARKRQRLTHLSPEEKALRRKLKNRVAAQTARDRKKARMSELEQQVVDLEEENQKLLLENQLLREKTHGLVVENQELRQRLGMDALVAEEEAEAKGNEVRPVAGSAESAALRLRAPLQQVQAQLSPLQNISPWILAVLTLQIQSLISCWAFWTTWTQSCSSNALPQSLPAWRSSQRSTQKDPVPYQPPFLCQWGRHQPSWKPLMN
Outline: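 HepG2 cells transiently transfected with cis-regulated multiple reporter transcription units; endogenous transcription factor activity measured 24 hours after chemical dosing. Reporter mRNA quantified by RT-PCR, 6-FAM primer extension, HpaI digestion and capillary electrophoresis; bidirectional fitting versus DMSO.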

[4] = ATG_M_19_TRANS: Attagene TRANS-FACTORIAL HepG2 Assay for M19 Transcription Factor (Internal Marker) (AID 2282974); settings: HepG2 Attagene TRANS-FACTORIAL M19 internal marker reporter
Outline: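 Measured here: internal-marker reporter transcript from HepG2 cells transfected with MRTUs, harvested at 24 h. cDNA PCR products were 6-FAM labelled by primer extension, cut with HpaI for 2 h at 37 C, and resolved by CE.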

[5] = ATG_GAL4_TRANS: Attagene TRANS-FACTORIAL HepG2 Assay for GAL4 (Internal Marker) (AID 2282976); settings: HepG2 Attagene TRANS GAL4 internal marker reporter
Outline: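 Background-control readout: GAL4-UAS reporter transcript in transiently transfected HepG2 cells after 24 h compound exposure. Measured by RT-PCR, 6-FAM primer extension, HpaI digest and capillary electrophoresis; gain-of-signal fit versus DMSO.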

[6] = target: Estrogen-related receptor gamma (Homo sapiens) (UniProt P62508); assay: ATG_ERRg_TRANS: Attagene TRANS-FACTORIAL HepG2 Assay for human Estrogen-Related Receptor gamma (ERRg) (AID 2282977); settings: HepG2 Attagene TRANS reporter, ERRg transactivation;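 further: hits increase reporter signal over DMSO so potencies reflect activators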
Chain of Estrogen-related receptor gamma (Homo sapiens) (P62508 whole entry, looked up, the tested form may be a part): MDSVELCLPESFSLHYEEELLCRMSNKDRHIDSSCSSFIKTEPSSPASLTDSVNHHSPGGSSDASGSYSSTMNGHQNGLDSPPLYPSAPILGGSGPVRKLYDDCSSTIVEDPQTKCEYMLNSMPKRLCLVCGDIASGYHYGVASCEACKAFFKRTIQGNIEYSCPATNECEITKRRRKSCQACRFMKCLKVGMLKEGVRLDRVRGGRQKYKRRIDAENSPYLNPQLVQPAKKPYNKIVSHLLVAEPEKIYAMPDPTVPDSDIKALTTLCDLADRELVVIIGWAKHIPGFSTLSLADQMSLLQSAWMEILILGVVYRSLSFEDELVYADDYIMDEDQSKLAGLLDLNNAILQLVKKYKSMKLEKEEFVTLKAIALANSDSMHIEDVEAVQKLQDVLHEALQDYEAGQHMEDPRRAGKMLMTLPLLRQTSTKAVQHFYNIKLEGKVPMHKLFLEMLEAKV
Outline: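 Transient HepG2 transfectants, 24 h compound exposure, GAL4-UAS reporter mRNA by RT-PCR/6-FAM labelling/capillary electrophoresis; positive direction vs DMSO.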

[7] = target: Glucocorticoid receptor (Homo sapiens) (UniProt P04150); assay: ATG_GR_TRANS: Attagene TRANS-FACTORIAL HepG2 Assay for human Glucocorticoid Receptor (GR) (AID 2282978); settings: HepG2 Attagene TRANS GR reporter, mRNA transcription;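 further: activators score as hits since higher reporter transcript over DMSO is fitted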
Chain of Glucocorticoid receptor (Homo sapiens) (P04150 whole entry, looked up, the tested form may be a part): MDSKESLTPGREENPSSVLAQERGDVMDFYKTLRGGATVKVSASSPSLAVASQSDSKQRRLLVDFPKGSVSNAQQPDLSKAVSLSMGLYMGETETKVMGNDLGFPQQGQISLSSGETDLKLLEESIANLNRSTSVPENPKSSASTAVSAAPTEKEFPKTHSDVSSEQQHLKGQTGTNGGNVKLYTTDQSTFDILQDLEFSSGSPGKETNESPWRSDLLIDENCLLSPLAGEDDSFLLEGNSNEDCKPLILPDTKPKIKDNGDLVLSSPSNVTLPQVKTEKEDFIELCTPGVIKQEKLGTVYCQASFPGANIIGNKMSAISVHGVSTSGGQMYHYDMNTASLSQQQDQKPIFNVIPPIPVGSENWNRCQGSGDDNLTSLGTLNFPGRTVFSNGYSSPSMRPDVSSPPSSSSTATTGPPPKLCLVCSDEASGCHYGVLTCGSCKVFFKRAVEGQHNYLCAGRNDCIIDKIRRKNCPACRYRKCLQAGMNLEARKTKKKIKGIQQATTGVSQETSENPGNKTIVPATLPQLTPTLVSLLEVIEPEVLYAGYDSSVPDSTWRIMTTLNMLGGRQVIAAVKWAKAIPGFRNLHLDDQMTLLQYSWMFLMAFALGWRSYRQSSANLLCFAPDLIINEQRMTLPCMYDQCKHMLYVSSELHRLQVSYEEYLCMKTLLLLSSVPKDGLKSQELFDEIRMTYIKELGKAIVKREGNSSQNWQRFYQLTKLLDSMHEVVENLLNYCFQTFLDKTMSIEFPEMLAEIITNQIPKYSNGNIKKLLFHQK
Outline: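 Measurement of GAL4-UAS-driven reporter mRNA in human HepG2 liver cells 24 h post-dosing, using RT-PCR with fluorescent labelling and capillary electrophoresis; the transfected constructs report exogenous NR-GAL4 chimera activity, fitted upward against DMSO.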

[8] = target: Bile acid receptor (Homo sapiens) (UniProt Q96RI1); assay: ATG_FXR_TRANS: Attagene TRANS-FACTORIAL HepG2 Assay for Farnesoid X Receptor (FXR) (AID 2282979); settings: HepG2 Attagene TRANS FXR-GAL4 reporter transcription;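 further: hits raise reporter mRNA above DMSO so AC50 marks FXR activation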
Chain of Bile acid receptor (Homo sapiens) (Q96RI1 whole entry, looked up, the tested form may be a part): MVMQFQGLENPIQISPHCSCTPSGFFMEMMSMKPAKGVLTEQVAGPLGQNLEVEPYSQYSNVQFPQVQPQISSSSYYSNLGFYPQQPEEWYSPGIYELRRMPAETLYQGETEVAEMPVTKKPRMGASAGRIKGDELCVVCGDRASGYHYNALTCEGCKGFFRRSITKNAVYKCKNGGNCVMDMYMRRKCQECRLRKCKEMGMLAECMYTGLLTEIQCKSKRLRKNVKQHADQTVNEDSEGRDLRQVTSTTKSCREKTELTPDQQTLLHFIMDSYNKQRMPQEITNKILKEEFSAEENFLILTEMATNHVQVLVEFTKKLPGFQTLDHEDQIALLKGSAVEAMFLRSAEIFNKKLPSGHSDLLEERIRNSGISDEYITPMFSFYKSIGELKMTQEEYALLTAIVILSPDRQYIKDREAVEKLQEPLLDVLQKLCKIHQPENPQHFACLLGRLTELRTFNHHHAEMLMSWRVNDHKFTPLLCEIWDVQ
Outline: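 HepG2 cells were transiently transfected with GAL4-UAS reporters driven by chimeric NR-Gal4 proteins and dosed for 24 h. Reporter mRNA was quantified by RT-PCR, fluorescent labelling, HpaI digestion and capillary electrophoresis, with gain of signal scored versus DMSO.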

[9] = target: Steroid hormone receptor ERR1 (Homo sapiens) (UniProt P11474); assay: ATG_ERRa_TRANS: Attagene TRANS-FACTORIAL HepG2 Assay for human Estrogen-Related Receptor alpha (ERRa) (AID 2282971); settings: HepG2 Attagene TRANS reporter, ERRa transactivation
Chain of Steroid hormone receptor ERR1 (Homo sapiens) (P11474 whole entry, looked up, the tested form may be a part): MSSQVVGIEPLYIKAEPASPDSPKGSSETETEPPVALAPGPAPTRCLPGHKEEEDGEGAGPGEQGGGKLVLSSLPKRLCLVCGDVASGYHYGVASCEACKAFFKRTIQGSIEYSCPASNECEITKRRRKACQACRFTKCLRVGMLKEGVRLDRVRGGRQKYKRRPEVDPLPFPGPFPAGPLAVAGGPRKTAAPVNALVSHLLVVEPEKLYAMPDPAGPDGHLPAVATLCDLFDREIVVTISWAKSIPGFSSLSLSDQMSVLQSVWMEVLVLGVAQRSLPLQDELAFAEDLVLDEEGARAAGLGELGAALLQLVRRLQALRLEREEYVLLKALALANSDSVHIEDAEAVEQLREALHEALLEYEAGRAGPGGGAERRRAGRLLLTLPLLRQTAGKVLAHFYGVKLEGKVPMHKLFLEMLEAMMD
Outline: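 HepG2 cells transiently transfected with GAL4-UAS reporter units and chimeric NR-Gal4 constructs; after 24 hour compound incubation, reporter mRNA quantified by RT-PCR, fluorescent labelling and capillary electrophoresis, gain of signal versus DMSO.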

[10] = target: Nuclear receptor subfamily 1 group I member 3 (Homo sapiens) (UniProt Q14994); assay: ATG_CAR_TRANS: Attagene TRANS-FACTORIAL HepG2 Assay for human Constitutive Androstane Receptor (CAR) (AID 2282969); settings: HepG2 Attagene TRANS-FACTORIAL CAR reporter;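 further: activators raise reporter mRNA above DMSO so AC50 marks induction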
Chain of Nuclear receptor subfamily 1 group I member 3 (Homo sapiens) (Q14994 whole entry, looked up, the tested form may be a part): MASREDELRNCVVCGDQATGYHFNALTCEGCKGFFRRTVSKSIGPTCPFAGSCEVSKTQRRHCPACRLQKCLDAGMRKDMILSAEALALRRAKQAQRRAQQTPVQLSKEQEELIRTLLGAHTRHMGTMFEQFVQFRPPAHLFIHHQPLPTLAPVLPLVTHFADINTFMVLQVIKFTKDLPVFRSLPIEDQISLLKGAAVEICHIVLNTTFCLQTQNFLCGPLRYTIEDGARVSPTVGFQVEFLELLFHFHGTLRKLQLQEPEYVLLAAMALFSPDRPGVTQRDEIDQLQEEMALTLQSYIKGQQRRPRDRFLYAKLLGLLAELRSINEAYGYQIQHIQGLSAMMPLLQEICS
Outline: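 Readout is reporter mRNA induction, quantified by fluorescent primer extension and capillary electrophoresis after RT-PCR. Cells were HepG2 transiently carrying chimeric NR-Gal4 constructs with GAL4-UAS reporters, treated for 24 h; activity scored upward from DMSO.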

CCCCC(CC)C(=O)OCCOCCOCCOCCOC(=O)C(CC)CCCC (configuration not stated)
AC50 [1]: 27.8 µM (active) | outcome [2]: inactive | outcome [3]: inactive | outcome [4]: inactive | outcome [5]: inactive | outcome [6]: inactive

O=C1Cc2ccccc2N1c1c(Cl)cccc1Cl
AC50 [1]: 1.4 µM (active) | AC50 [2]: 4.59 µM (active) | outcome [3]: inactive | outcome [4]: inactive | outcome [5]: inactive | outcome [7]: inactive

CCC(=O)O
outcome [1]: inactive | outcome [2]: inactive | outcome [3]: inactive | outcome [4]: inactive | outcome [5]: inactive | outcome [7]: inactive

CCCCCCCCCCCC(=O)NCCCN(C)C
AC50 [1]: 18 µM (active) | outcome [2]: inactive | AC50 [3]: 19.1 µM (active) | outcome [4]: inactive

O=C1c2ccc(O)c(O)c2C(=O)c2c(O)ccc(O)c21
outcome [1]: inactive | AC50 [2]: 4.53 µM (active) | outcome [3]: inactive | outcome [6]: inactive | outcome [8]: inactive

O=C(NCc1ncc(C(F)(F)F)cc1Cl)c1c(Cl)cccc1Cl
outcome [1]: inactive | outcome [2]: inactive | outcome [3]: inactive | outcome [7]: inactive | outcome [8]: inactive

FC(F)=C(F)C(F)(F)C(F)(F)C(F)(F)C(F)F
outcome [1]: inactive | outcome [2]: inactive | outcome [3]: inactive | outcome [4]: inactive | outcome [5]: inactive | outcome [6]: inactive | outcome [8]: inactive

Oc1ccc(Cc2ccccc2O)cc1
AC50 [1]: 64.5 µM (active) | AC50 [2]: 3.65 µM (active) | outcome [3]: inactive | outcome [4]: inactive | outcome [7]: inactive | outcome [8]: inactive

COC(=O)CC(C(C)=O)C(=O)OC (configuration not stated)
outcome [1]: inactive | outcome [2]: inactive | outcome [3]: inactive | outcome [4]: inactive

O=CC(F)(F)C(F)(F)C(F)(F)F
outcome [1]: inactive | outcome [2]: inactive | outcome [3]: inactive | outcome [4]: inactive | outcome [5]: inactive | outcome [7]: inactive | outcome [8]: inactive

CCCCc1oc2ccccc2c1C(=O)c1cc(I)c(OCCN(CC)CC)c(I)c1
AC50 [1]: 9.14 µM (active) | outcome [2]: inactive | AC50 [3]: 26.4 µM (active) | outcome [4]: inactive | outcome [6]: inactive | outcome [7]: inactive | outcome [8]: inactive

CCc1cccc(CC)c1N(COC)C(=O)CS(=O)(=O)O
AC50 [1]: 5.6 µM (active) | outcome [2]: inactive | outcome [3]: inactive | outcome [4]: inactive | outcome [5]: inactive | outcome [6]: inactive | outcome [7]: inactive | outcome [8]: inactive

CCCCCCCCC1CCC(=O)O1 (configuration not stated)
outcome [1]: inactive | outcome [2]: inactive | outcome [3]: inactive | outcome [5]: inactive | outcome [7]: inactive | outcome [8]: inactive

C=CC(=O)OCC(CO)(COCC(COC(=O)C=C)(COC(=O)C=C)COC(=O)C=C)COC(=O)C=C
AC50 [1]: 0.722 µM (active) | outcome [2]: inactive | AC50 [3]: 2.87 µM (active) | outcome [7]: inactive

O=C(OC(=O)C(F)(F)C(F)(F)F)C(F)(F)C(F)(F)F
outcome [1]: inactive | outcome [2]: inactive | outcome [3]: inactive | outcome [4]: inactive | outcome [5]: inactive | outcome [8]: inactive

CCc1ccccc1O
AC50 [1]: 27.9 µM (active) | outcome [2]: inactive | outcome [3]: inactive | outcome [4]: inactive | outcome [7]: inactive

COc1ccccc1NC(=O)c1cc2ccccc2cc1O
AC50 [1]: 6.49 µM (active) | outcome [2]: inactive | AC50 [3]: 25.8 µM (active) | outcome [6]: inactive | outcome [8]: inactive

Oc1c(Cl)cc(Cl)cc1Sc1cc(Cl)cc(Cl)c1O
AC50 [1]: 3.4 µM (active) | outcome [2]: inactive | AC50 [3]: 1.45 µM (active) | outcome [6]: inactive | outcome [7]: inactive | outcome [8]: inactive

COC1=CC(=O)C[C@@H](C)[C@]12Oc1c(Cl)c(OC)cc(OC)c1C2=O
outcome [1]: inactive | outcome [2]: inactive | outcome [3]: inactive | outcome [4]: inactive | outcome [7]: inactive | outcome [8]: inactive

CC(C)(c1ccc(Oc2ccc(N)cc2)cc1)c1ccc(Oc2ccc(N)cc2)cc1
AC50 [1]: 3.6 µM (active) | outcome [2]: inactive | outcome [3]: inactive | outcome [4]: inactive | outcome [5]: inactive

N=C(N)c1ccc(OCCCCCOc2ccc(C(=N)N)cc2)cc1
AC50 [1]: 87.5 µM (active) | AC50 [2]: 23.5 µM (active) | AC50 [3]: 48.1 µM (active) | outcome [5]: inactive | outcome [7]: inactive

CCOC=O
outcome [1]: inactive | AC50 [2]: 59.7 µM (active) | outcome [3]: inactive | outcome [5]: inactive | outcome [6]: inactive | outcome [7]: inactive

O=S(=O)(c1ccc(OCc2ccccc2)cc1)c1ccccc1O
AC50 [1]: 8.61 µM (active) | outcome [2]: inactive | AC50 [3]: 31 µM (active) | outcome [7]: inactive | outcome [8]: inactive

CCOC(=O)c1nc(C(Cl)(Cl)Cl)n(-c2ccc(Cl)cc2Cl)n1
outcome [1]: inactive | AC50 [2]: 25.7 µM (active) | AC50 [3]: 178 µM (active) | outcome [5]: inactive

NC(C(F)(F)F)C(F)(F)F
outcome [1]: inactive | outcome [9]: inactive | outcome [3]: inactive

COCC1CCC(CO)CC1 (configuration not stated)
outcome [1]: inactive | outcome [2]: inactive | outcome [3]: inactive

CCCCCCCC(OC)OC
outcome [1]: inactive | outcome [2]: inactive | outcome [3]: inactive | outcome [7]: inactive | outcome [8]: inactive

C[C@]12CC[C@@H]3c4ccc(O)cc4CC[C@H]3[C@@H]1CC[C@@H]2OC(=O)CCC1CCCC1
outcome [1]: inactive | AC50 [2]: 0.0823 µM (active) | outcome [3]: inactive | outcome [7]: inactive

Cc1cc(Cc2cc(C)cc(C(C)(C)C)c2O)c(O)c(C(C)(C)C)c1
outcome [1]: inactive | outcome [2]: inactive | AC50 [3]: 25 µM (active) | outcome [4]: inactive | outcome [8]: inactive

O=C(CCCN1CCC(O)(c2ccc(Cl)cc2)CC1)c1ccc(F)cc1
AC50 [3]: 50.3 µM (active) | outcome [4]: inactive

NC(=NCCCCCCN=C(N)/N=C(\N)Nc1ccc(Cl)cc1)/N=C(\N)Nc1ccc(Cl)cc1
outcome [10]: inactive | outcome [2]: inactive | outcome [3]: inactive | AC50 [7]: 25.3 µM (active) | outcome [7]: inactive

Nc1ccn([C@@H]2O[C@H](CO)[C@@H](O)C2O)c(=O)n1 (some centres not stated)
outcome [1]: inactive | outcome [9]: inactive | outcome [3]: inactive | outcome [4]: inactive | outcome [5]: inactive | outcome [7]: inactive

From PubChem BioAssay (EPA / NIEHS)
